Source: the supplement of paper PMC9694430

Legend:
Experiment in all cases: thermal shift delta Tm vs DMSO control; higher = stronger stabilization (binding)
Conditions in all cases: 12.5 µM; protein concentration 2 µM
[1] = compound: C/C(O)=C(\C#N)C(=O)Nc1cc(Br)ccc1Br
Method in brief: (§1)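 Purified, E. coli-expressed rice kinase domain constructs were tested by differential scanning fluorimetry in 96-well plates: 19.5 μl of 2 μM kinase in 100 mM potassium phosphate pH 7.5, 150 mM NaCl, 10% glycerol, 5 × SYPRO Orange, plus compound in DMSO. Fluorescence was read from 25°C to 95°C at 0.05°C/s. Melting temperatures came from Boltzmann fits, and the shift is the triplicate mean relative to protein with DMSO alone.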

[2] = compound: CC(C)(C)c1cc(C=C(C#N)C#N)cc(Br)c1O
Method in brief: as §1

Tyrphostin 9 = compound: CC(C)(C)c1cc(C=C(C#N)C#N)cc(C(C)(C)C)c1O [Tyrphostin 9]
Method in brief: as §1

Aurora A Inhibitor I = compound: CCN1CCN(C(=O)Cc2ccc(Nc3ncc(F)c(Nc4ccc(C(=O)Nc5ccccc5Cl)cc4)n3)cc2)CC1 [Aurora A Inhibitor I]
Method in brief: as §1

Picropodophyllin (PPP) = compound: COc1cc([C@@H]2c3cc4c(cc3[C@H](O)[C@H]3COC(=O)[C@@H]23)OCO4)cc(OC)c1OC [Picropodophyllin (PPP)]
Method in brief: as §1

Anisomycin = compound: COc1ccc(C[C@H]2NC[C@H](O)[C@H]2OC(C)=O)cc1 [Anisomycin]
Method in brief: as §1

[3] = compound: COc1ccc(N(C(=O)Oc2c(C)cccc2C)c2ccnc(Nc3ccc(N4CCN(C)CC4)cc3)n2)c(OC)c1
Method in brief: as §1

[4] = compound: COc1ccc2c(c1)/C(=C/c1cnc[nH]1)C(=O)N2
Method in brief: as §1

[5] = compound: Cc1ccccc1-n1c(Cn2ncc3c(N)ncnc32)nc2cccc(C)c2c1=O
Method in brief: as §1

[6] = compound: Cn1cc(C2=C(c3cn(C4CCN(Cc5ccccn5)CC4)c4ccccc34)C(=O)NC2=O)c2ccccc21
Method in brief: as §1

[7] = compound: O=c1[nH]c2ccc(Cl)cc2c(N[C@@H]2CN3CCC2CC3)c1-c1nc2ccccc2[nH]1
Method in brief: as §1

LOC_OS04G41100-cb001, sequence (as listed by the source): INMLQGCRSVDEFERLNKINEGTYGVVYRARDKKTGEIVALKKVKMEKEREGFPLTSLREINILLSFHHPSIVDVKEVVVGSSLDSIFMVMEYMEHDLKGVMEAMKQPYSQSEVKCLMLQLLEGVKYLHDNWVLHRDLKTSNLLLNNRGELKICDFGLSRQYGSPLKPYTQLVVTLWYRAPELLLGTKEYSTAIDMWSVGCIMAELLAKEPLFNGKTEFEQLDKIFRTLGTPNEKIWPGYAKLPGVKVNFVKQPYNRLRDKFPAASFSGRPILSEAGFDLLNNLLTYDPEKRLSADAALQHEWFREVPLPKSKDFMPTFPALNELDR
LOC_OS06G22820-cb001, sequence (as listed by the source): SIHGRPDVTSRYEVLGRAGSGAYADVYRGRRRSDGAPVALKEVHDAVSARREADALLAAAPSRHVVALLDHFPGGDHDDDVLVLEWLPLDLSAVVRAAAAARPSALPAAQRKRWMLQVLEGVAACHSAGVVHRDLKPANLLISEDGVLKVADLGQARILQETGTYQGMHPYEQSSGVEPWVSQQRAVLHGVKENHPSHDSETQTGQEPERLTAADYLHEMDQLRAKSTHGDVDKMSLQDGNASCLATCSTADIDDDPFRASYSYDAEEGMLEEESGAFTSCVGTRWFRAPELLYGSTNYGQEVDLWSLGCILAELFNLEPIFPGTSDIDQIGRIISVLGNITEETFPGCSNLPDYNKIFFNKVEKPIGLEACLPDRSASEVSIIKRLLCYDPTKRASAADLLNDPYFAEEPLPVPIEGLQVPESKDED
LOC_OS06G16330-cb003, sequence (as listed by the source): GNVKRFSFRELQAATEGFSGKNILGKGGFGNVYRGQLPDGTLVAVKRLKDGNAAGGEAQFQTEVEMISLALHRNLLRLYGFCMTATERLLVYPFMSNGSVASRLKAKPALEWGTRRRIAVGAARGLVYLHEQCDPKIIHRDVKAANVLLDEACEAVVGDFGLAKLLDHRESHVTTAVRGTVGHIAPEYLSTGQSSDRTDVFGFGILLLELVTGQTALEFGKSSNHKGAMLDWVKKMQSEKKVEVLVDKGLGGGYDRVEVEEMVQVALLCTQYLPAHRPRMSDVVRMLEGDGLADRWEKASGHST
LOC_OS01G52050-cb004, sequence (as listed by the source): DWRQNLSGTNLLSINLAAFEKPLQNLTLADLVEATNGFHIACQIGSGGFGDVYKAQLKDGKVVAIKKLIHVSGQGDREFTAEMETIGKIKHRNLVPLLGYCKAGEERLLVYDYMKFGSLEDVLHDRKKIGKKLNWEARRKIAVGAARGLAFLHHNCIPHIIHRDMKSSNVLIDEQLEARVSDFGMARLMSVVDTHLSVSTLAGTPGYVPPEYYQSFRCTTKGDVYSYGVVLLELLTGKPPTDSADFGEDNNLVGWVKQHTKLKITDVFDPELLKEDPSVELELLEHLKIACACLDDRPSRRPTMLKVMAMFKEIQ

| Target | thermal shift delta Tm [1] [°C] | thermal shift delta Tm [2] [°C] | thermal shift delta Tm (Tyrphostin 9) [°C] | thermal shift delta Tm (Aurora A Inhibitor I) [°C] | thermal shift delta Tm (Picropodophyllin (PPP)) [°C] | thermal shift delta Tm (Anisomycin) [°C] | thermal shift delta Tm [3] [°C] | thermal shift delta Tm [4] [°C] | thermal shift delta Tm [5] [°C] | thermal shift delta Tm [6] [°C] | thermal shift delta Tm [7] [°C] |
| --- | --- | --- | --- | --- | --- | --- | --- | --- | --- | --- | --- |
| LOC_OS04G57630-cb004 | 0.3 | 0.11 | -0.37 | 4.13 | 0.26 | 0.15 | 0.3 | 1.58 | -0.13 | -0.06 | 1.43 |
| LOC_OS06G16330-cb003 | 1.18 | 2.32 | 0.83 | 8.9 | 0.19 | -0.28 | -0.04 | 5.39 | -0.12 | – | 6.83 |
| LOC_OS01G39600-cb002 | 0.11 | 3.42 | – | 3.74 | -0.4 | -0.07 | -0.58 | 2.01 | 0.35 | – | 6.61 |
| LOC_OS01G70970-cb002 | 0.43 | 0.94 | 2.45 | 4.68 | 0.24 | 0.31 | 0.31 | 4.78 | -0.01 | – | 5.08 |
| LOC_OS05G30820-cb001 | 0.57 | 1.27 | 0.84 | 1.39 | 0.41 | 0.89 | 0.33 | 0.99 | 0.5 | 0.82 | 0.98 |
| LOC_OS07G06570-cb004 | 0.21 | 0.05 | 2.9 | 0.63 | 1.02 | 1 | 1.01 | 0.08 | 1.12 | – | 0.51 |
| LOC_OS01G48390-cb002 | 0.77 | 0.72 | 2.01 | 4.11 | 0.19 | 0.33 | -0.27 | 1.32 | 0.11 | – | 1.21 |
| LOC_OS06G22820-cb001 | 0.73 | 1.01 | 1.56 | -0.07 | 0.27 | 0.57 | 0.55 | 0.55 | 0.41 | 1 | 0.64 |
| LOC_OS04G41100-cb001 | 0.64 | 0.96 | 1.09 | 1.62 | 0.3 | 0.43 | 0.13 | 3.1 | 0.39 | 1.42 | 2.42 |
| LOC_OS01G60330-cb001 | 1.6 | 1.56 | 4.55 | 12.3 | 0.72 | 0.77 | 1.23 | 4.72 | -0.01 | – | 10.8 |
| LOC_OS03G50810-cb003 | 0.73 | 0.71 | 0.82 | 3.94 | 0.16 | 0.59 | 0.9 | 3.03 | 0.23 | 1.38 | 5.29 |
| LOC_OS01G10900-cb004 | 1.47 | -0.04 | 3.61 | 0.91 | 0.63 | 0.16 | 0.15 | 1.02 | 0.1 | – | 0.03 |
| LOC_OS01G02750-cb003 | 1.62 | 1.02 | 6.7 | 0.26 | 0.88 | 0.6 | 0.82 | 2.97 | 0.47 | -0.47 | 4.52 |
| LOC_OS01G13800-cb001 | 0.83 | 2.05 | 1.92 | 0.32 | -0.49 | 0.17 | 0.12 | 0.49 | 0.06 | – | -0.04 |
| LOC_OS02G17970-cb001 | 1.08 | 2.06 | 3.2 | 0.33 | 0.61 | 0.2 | 0.79 | 0.72 | -0.06 | – | 0.93 |
| LOC_OS01G60700-cb002 | 1.75 | 1.51 | 4.79 | 0.71 | 0.4 | 0.15 | 1.33 | 0.77 | 0.02 | 3.52 | 1.41 |
| LOC_OS05G28520-cb001 | 1.13 | 0.45 | 1.67 | 0.67 | 0.07 | 0.12 | 0.27 | 0.94 | -0.36 | 3.85 | 0.32 |
| LOC_OS01G51400-cb002 | 0.56 | 0.64 | 1.62 | -0.05 | -0.01 | 0.24 | 0.03 | 0.84 | 0.24 | – | 0.3 |
| LOC_OS02G08530-cb003 | 1.36 | 1.36 | 2.26 | 2.48 | 0.6 | 1.28 | 0.72 | 2.97 | 0.37 | 0.99 | 5.48 |
| LOC_OS03G50450-cb001 | 1.25 | 0.89 | 1.36 | 6.04 | 0.03 | 0.61 | 0.76 | 1.49 | 0.18 | 0.07 | 2.51 |

| Target | thermal shift delta Tm [1] [°C] | thermal shift delta Tm [2] [°C] | thermal shift delta Tm (Tyrphostin 9) [°C] | thermal shift delta Tm (Aurora A Inhibitor I) [°C] | thermal shift delta Tm (Picropodophyllin (PPP)) [°C] | thermal shift delta Tm (Anisomycin) [°C] | thermal shift delta Tm [3] [°C] | thermal shift delta Tm [4] [°C] | thermal shift delta Tm [5] [°C] | thermal shift delta Tm [6] [°C] | thermal shift delta Tm [7] [°C] |
| --- | --- | --- | --- | --- | --- | --- | --- | --- | --- | --- | --- |
| LOC_OS04G35114-cb001 | 1.21 | 0.3 | 0.89 | 3.75 | 0.21 | 0.57 | 1.64 | 6.97 | 0.13 | 1.31 | 5.95 |
| LOC_OS05G16824-cb004 | 2.14 | -1.4 | -0.97 | 7.48 | -3.09 | -4.31 | 1.29 | 8.5 | -1.77 | 2.01 | 15.4 |
| LOC_OS01G01410-cb001 | 0.85 | 0.56 | 3.01 | 2.6 | -0.11 | 0.63 | 0.04 | 2.18 | 0.73 | – | 3.66 |
| LOC_OS01G21960-cb002 | 1.38 | 1.5 | 4.31 | 2.25 | 0.41 | 0.52 | 0.61 | 1.85 | 0.03 | – | 3.76 |
| LOC_OS05G07850-cb002 | 1.58 | 4.65 | 0.08 | 12.2 | -0.91 | 0.21 | 7.34 | 8.01 | -0.57 | 2.26 | 8.76 |
| LOC_OS02G07810-cb001 | 1.72 | 2.07 | 2.29 | 0.45 | 0.15 | 0.03 | 0.73 | 0.97 | 0.6 | – | 1.44 |
| LOC_OS02G54510-cb004 | 0.42 | 0.85 | 0.47 | 1.31 | 0.14 | 0.56 | 0.56 | 0.44 | 0.08 | 0.65 | 1.44 |
| LOC_OS01G67340-cb003 | 1.03 | 0.32 | -0.32 | 0.7 | 0.12 | 0.35 | 0.5 | 4.84 | -0.48 | 0 | 2.48 |
| LOC_OS03G27990-cb004 | 0.81 | 0.8 | 0.88 | 1.5 | 0.02 | 0.47 | 0.54 | 1.69 | -0.07 | 0.11 | 3.66 |
| LOC_OS01G14860-cb001 | 1.32 | 1.24 | 3.15 | 3.95 | 0.29 | -0.05 | 0.07 | 5.78 | -0.1 | – | 7.87 |
| LOC_OS07G07230-cb001 | 0.39 | 1.24 | 0.49 | 0.3 | 0.63 | 0.94 | 0.5 | -0.03 | 0.41 | 0.68 | 0.14 |
| LOC_OS01G57100-cb003 | 1.78 | -0.11 | 6.29 | 1.79 | 0.44 | 1.09 | 1.54 | 1.34 | 0.63 | – | 3.28 |
| LOC_OS03G12390-cb001 | 1.3 | 0.42 | 0.25 | 5.37 | -0.2 | -0.29 | 0.45 | 4.35 | -0.25 | 0.52 | 4.7 |
| LOC_OS03G04050-cb001 | 0.96 | 0.99 | 0.99 | 0.02 | 0.1 | 0.72 | 0.67 | 0.53 | 0.27 | 0.69 | 0.52 |
| LOC_OS02G45750-cb003 | 1.66 | -0.03 | 0.99 | 3.48 | 0.36 | 1.18 | 2.08 | 7.07 | -0.14 | 0.32 | 11.3 |
| LOC_OS02G14120-cb001 | 0.47 | 0.92 | 3.24 | 8.23 | 0.5 | 0.58 | 0.02 | 4.75 | -0.47 | – | 7.91 |
| LOC_OS01G52050-cb004 | 0.91 | 2.42 | 3.34 | 1.73 | -0.26 | 0.12 | -0.12 | 4.67 | -0.06 | – | 9.73 |
| LOC_OS05G43570-cb004 | 0.83 | 0.83 | 1.46 | 1.76 | -0.21 | 0.46 | 0.38 | 0.79 | 0.31 | 1 | 1.44 |
| LOC_OS01G63280-cb003 | 0.5 | 0.9 | 2.28 | 0.22 | -0.03 | 0.15 | 0.38 | 4.22 | -0.3 | – | 0.81 |
